Assay results: PubChem BioAssay AID743287 (Broad Institute, 2014)
Hit rate of the full screen: of about 370,000 compounds, about 2,300 (0.62%) were called active. This is one part of a sample in which actives are shown more often than they occur.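 How the source made its calls: active means lowest replicate activation of at least 40%, so every replicate reaches that level; inactive means the rest.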

assay: primary screen for activators of insulin secretion dependent on glucose, INS-1E cells, GLuc reporter luminescence (AID 743287); settings: INS-1E GLuc reporter insulin secretion, 2-3 h, at 16.6 µM, hits give high values;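 further: 0% = median of neutral control wells and 100% = median of IBMX positive control wells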

activation, active:
Cc1ccc(-c2cc(C(=O)Nc3nn[nH]n3)c3ccccc3n2)c(C)c1 63.4%, CN(C)CCNC(=O)c1cccc(-c2cnc3c(NC=O)cc(-c4cccc(C(F)(F)F)c4)cn23)c1 52.7%, COc1ccc2oc(=O)c(C(=O)NCc3ccccn3)cc2c1 70.8%, COc1ccc(C(=O)OCC(=O)Nc2cccc(C(C)=O)c2)cc1OC 67.3%, COc1ccc(CCNC(=O)CCn2c(=O)c3ccccc3n(CC(=O)NCC3CCCO3)c2=O)cc1OC (centres undefined) 55.9%, COC(=O)C1=C(C)N(Cc2cccc(C(F)(F)F)c2)C(=NCc2ccccc2)NC1c1ccccc1C(F)(F)F (centres undefined) 198%, CCN(CC)S(=O)(=O)c1ccc2nc(COC(=O)c3n[nH]c4ccccc34)[nH]c2c1 57.7%, COc1ccc(CNC(=O)COC(=O)CCS(=O)(=O)c2ccc(C)cc2)cc1OC 45.1%, COC(=O)C1=C(C)N(Cc2cccc(C(F)(F)F)c2)C(=NCc2ccccc2)NC1c1ccc(Cl)cc1 (centres undefined) 160%, CCC[C@H]1CCCC/C=C\CCCC(=O)OCCN1C(=O)OC(C)(C)C 66.4%, Nc1[nH]c(C(=O)c2ccccc2)c(-c2ccncc2)c1C(=O)NCc1cccc2ccccc12 49.2%, Cc1cc(N/C=C\C(=O)c2ccc(Cl)c(Cl)c2)no1 76.1%, O=C(COC(=O)c1cccc(Br)c1)Nc1cccc2c1C(=O)c1ccccc1C2=O 98%, CC(C)(C(=O)N1CCC1(C)C(=O)NS(=O)(=O)c1ccc(Br)cc1)c1ccccc1 (centres undefined) 41.5%, O=C(Nc1ccc2c(c1)OCO2)c1sc2cc(Cl)ccc2c1Cl 69.2%, COCCNC(=S)N(Cc1cccnc1)Cc1ccc(OC)c(OC)c1 53.5%, OC(c1ccc(Cl)cc1)C(CN1CCOCC1)c1ccccc1 (centres undefined) 225%

activation, inactive:
CC(=O)Nc1ccc(NC(=O)C2CCCN2S(=O)(=O)c2cccc(C(F)(F)F)c2)cc1 (centres undefined) -4.8%, COc1ccc(NC(=O)N[C@H]2C=C[C@H](CC(=O)NCc3ccccn3)O[C@H]2CO)cc1 15.4%, C[C@H](O)C#Cc1cnc2c(c1)C(=O)N([C@@H](C)CO)C[C@H](C)[C@H](CN(C)C(=O)c1ccccc1)O2 11.8%, CN(C)CC(=O)N1CC2(C1)[C@H](c1ccccc1)[C@H](CO)N2C(=O)C1CC1 10.8%, CCOC(=O)c1cnc2c(c(C)nn2CC)c1Cl 7.57%, CCn1c(CNC(=O)c2ccco2)nnc1SCC(=O)Nc1cccc(F)c1 -2.18%, O=C(COC(=O)/C=C/c1ccc(Cl)cc1)NC1CCS(=O)(=O)C1 (centres undefined) 14.8%, COc1ccc(-c2ccccc2[C@H]2[C@@H](CO)N(C(=O)c3cccnc3)[C@H]2C#N)cc1 -2.16%, COc1ccc(-c2ccccc2[C@@H]2[C@@H](C#N)N(C(=O)NC3CCCC3)[C@H]2CO)cc1 -19.5%, Cc1nc(N2[C@H](CO)[C@H](c3ccccc3)[C@H]2CNCC2CCC2)sc1C 2.74%, COc1cccc(-c2cnc3c(NC(C)=O)cc(-c4cccc(NC(C)=O)c4)cn23)c1 -1.53%, C[C@H](CO)N1C[C@H](C)[C@@H](CN(C)C(=O)Nc2ccnc(N3CCOCC3)c2)OCc2ccccc2-c2c(n(C)c3ccccc23)C1=O -17.9%, CC(=O)N1CCc2c(sc(NC(=O)CCS(=O)(=O)c3ccc(C)cc3)c2C(N)=O)C1 4.75%, CCOC(=O)C1(Cc2cccc(OC)c2)CCCN(S(=O)(=O)c2cccnc2)C1 (centres undefined) -3.61%, COc1ccccc1CNS(=O)(=O)c1cc(C(=O)NCc2ccccn2)c(Cl)cc1Cl 4.38%, COc1ccc2c3c([nH]c2c1)[C@H](CO)N(S(=O)(=O)c1cn(C)cn1)CC31CCN(CC2CC2)CC1 15.9%, COc1ccc(NC(=O)C2Cc3c(-c4cccc(NC(C)=O)c4)ccnc3O2)cc1OC (centres undefined) -7.03%, CO[C@H]1CN(C)C(=O)c2ccc(NC(=O)C3CCCC3)cc2OC[C@H](C)N(C(=O)CC2CC2)C[C@@H]1C 8.95%, O=C(CC(c1ccccc1)c1cc(Cl)ccc1O)NCCN1CCOCC1 (centres undefined) -15%, C[C@@H]1CN([C@@H](C)CO)C(=O)CCCn2cc(nn2)CO[C@@H]1CN(C)C(=O)C1CCCCC1 5.75%, Cc1ccc(F)c(NC(=O)CCOc2ccccc2C)c1 -15%, Cc1ccc(-c2cc(=O)[nH]c(NCc3ccccc3)n2)cc1 0.61%, C[C@@H]1CCCCO[C@@H](CN(C)Cc2ccc(C(=O)Nc3ccccc3N)cc2)[C@H](C)CN([C@H](C)CO)C(=O)c2cc(N(C)C)ccc2O1 4.89%, O=C(COC(=O)Cn1cnc2ccccc21)Nc1cccc2c1C(=O)c1ccccc1C2=O 4.13%, N#C[C@H]1[C@H](c2ccccc2)[C@@H](CO)N1C(=O)c1cccnc1 1.43%, C[C@@H]1CN([C@@H](C)CO)C(=O)c2cc(/C=C/c3ccccc3)cnc2O[C@H]1CN(C)C(=O)C1CCC1 -16.6%, CC(C)C#Cc1ccc2c(c1)O[C@@H](CN(C)CC1CCOCC1)[C@H](C)CN([C@H](C)CO)S2(=O)=O -9.43%, CN1CCCc2nc(-c3ccccc3)ccc21 15.2%, Cc1ccnc(NS(=O)(=O)c2ccc(NC(=O)c3oc4ccccc4c3C)cc2)n1 -7.58%, O=C(CSc1nc2ccccc2c(=O)n1CCCO)NC1CC1 4.63%, O=C(O)CCCN1C(=O)c2ccccc2Sc2ncccc21 3.02%, CNC[C@H]1Oc2ccc(NS(=O)(=O)c3ccccc3)cc2CC(=O)N([C@H](C)CO)C[C@@H]1C 3.16%, Cc1ccc(S(=O)(=O)N(C)C[C@@H]2Oc3c(NC(=O)C4CCCCC4)cccc3C(=O)N([C@H](C)CO)C[C@H]2C)cc1 -9.86%, O=C(CSc1nc2[nH]ncc2c(=O)[nH]1)Nc1ccc(F)cc1 5.73%, C[C@@H]1CN([C@H](C)CO)C(=O)c2cccc(NC(=O)CCCCCC(=O)Nc3ccccc3N)c2O[C@H]1CN(C)Cc1ccc(Oc2ccccc2)cc1 -51.6%, COCc1ccc(CN2CCC(Oc3ccc(C(=O)NCc4ccccn4)cc3)CC2)o1 2.23%, CCC(=O)N(C)C[C@@H]1Oc2cc(C#CCOC)ccc2S(=O)(=O)N([C@H](C)CO)C[C@H]1C 8.1%, C[C@H](CO)N1C[C@H](C)[C@@H](CN(C)S(=O)(=O)c2cccc(F)c2)Oc2ncc(-c3cccc(F)c3)cc2C1=O 3.46%, O=C(C[C@H]1CC[C@H](NC(=O)c2ccncc2)[C@H](CO)O1)Nc1ccccc1 22%, O=C(c1cnccn1)N1CC(=O)N2[C@H](C1)[C@@H](c1ccc(C3=CCCCC3)cc1)[C@@H]2CO -9.9%, Cc1noc(C)c1NC(=O)N(C)C[C@@H]1Oc2c(NC(=O)CCCCCC(=O)Nc3ccccc3N)cccc2C(=O)N([C@H](C)CO)C[C@@H]1C -5.82%, Cc1nnc(NC(=O)CSc2nc(C3CCCCC3)nc3ccccc23)s1 16.1%, CCCNC(=O)N(C)C[C@H]1Oc2cc(C3=CCCCC3)ccc2S(=O)(=O)N([C@H](C)CO)C[C@H]1C -12.1%, C=CCNc1nc(N)c([N+](=O)[O-])c(NC2CCCCC2)n1 20.2%, O=C1CNC[C@H]2[C@@H](c3ccc(C4=CCCC4)cc3)[C@@H](CO)N12 2.03%, COC(=O)C1=C(C)NC(=S)NC1c1ccc(OCC(=O)N2CC(C)OC(C)C2)c(OC)c1 (centres undefined) 8.95%, COc1ccc(CN2CC[C@H]3C=CC[C@@H](C(=O)N4CCOCC4)[C@H]3C2=O)cc1OC 9.86%, COc1ccc(CN(C)Cc2nc3cc(OC)c(OC)cc3c(=O)[nH]2)c(OC)c1 -31.6%, CCC(=O)N1CCC2(CC1)CN(Cc1cc(F)ccc1F)[C@@H](CO)c1c2c2ccc(OC)cc2n1C -0.065%, COC(=O)C1=C(C)N(Cc2ccccc2)C(=NCCCOC(C)C)N[C@H]1c1ccccc1 -19.7%, CCCNC(=O)N1CC2(CN(C(=O)C3CCCCC3)C2)c2c([nH]c3cc(OC)ccc23)[C@@H]1CO 13.6%, C=CCc1cccc2cc(C(=O)Nc3ccc(NC(C)=O)cc3)c(=O)oc12 6.64%, COc1ccc(-c2cc(NC=O)c3ncc(-c4ccccc4)n3c2)cc1OC 2.43%, CC(=O)Nc1cc(-c2ccccc2F)cn2c(-c3cccc(C(F)(F)F)c3)cnc12 2.99%, Cc1ccc(NC(=O)CSc2nnc(COc3ccccc3C)o2)cc1 6.85%, COC(=O)C1=C(C)N(Cc2ccc(F)cc2)C(=S)NC1c1cccc(Cl)c1 (centres undefined) -20.6%, C/C(=N/NC(=O)CSc1ccccn1)c1ccc([N+](=O)[O-])cc1 3.45%, COc1ccc2c3c(n(C)c2c1)[C@H](CO)N(C(=O)NC(C)C)CC31CN(CC2CCCCC2)C1 -8.45%, CC(=O)Nc1ccc(S(=O)(=O)N2CCC(C(=O)NC3CC3)CC2)cc1 29.2%, COc1ccc(CN(C)C[C@H]2Oc3ccc(NS(=O)(=O)c4c(C)noc4C)cc3CC(=O)N([C@H](C)CO)C[C@H]2C)cc1 6.22%, C[C@@H]1CCCCO[C@H](CN(C)C(=O)Cc2ccccc2)[C@H](C)CN([C@@H](C)CO)C(=O)c2cc(NS(=O)(=O)c3ccc(F)cc3)ccc2O1 -21.1%, COc1ccc(NC(=O)N(C)C[C@@H]2Oc3ccc(NC(=O)Nc4ccccc4)cc3CC(=O)N([C@H](C)CO)C[C@@H]2C)cc1 -8.36%, CC1CCN(c2nc3c(c(=O)[nH]c(=O)n3C)n2CCCc2ccccc2)CC1 3.62%, O=C(NCCc1ccccc1)c1c[nH]c2ccc(F)cc2c1=O -9.34%, CC(=O)c1cccc(-c2cnc3c(NC=O)cc(-c4ccc(N5CCN(C)CC5)cc4)cn23)c1 9.93%, COc1cccc(-c2cnc3c(c2)C(=O)N([C@H](C)CO)C[C@H](C)[C@H](CN(C)S(=O)(=O)c2cccc(F)c2)O3)c1 -6.84%, COc1ccc(NC(=O)N(C)C[C@@H]2Oc3c(NS(=O)(=O)c4cn(C)cn4)cccc3C(=O)N([C@H](C)CO)C[C@@H]2C)cc1 8.28%
